Data published in PubChem BioAssay (NCATS).
Values without a mark were called inactive. Records with an inconclusive call do not appear. Entries that show only a call come without a potency. Calls of active or inactive are those of the source. Unless noted, the call rests on the fitted dose curve; in most records, active means well fitted curve in the direction sought with a large enough effect; inconclusive means small, poorly fitted or top-dose-only effect, or another doubt; inactive means no such curve, though single readings can be large; an effect the other way counts as inactive or inconclusive.

Tests used:
[1] = Cell Viability - BJ (AID 421; calls by dose curve;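 further: potency means the concentration at half of the fitted maximal effect; cells exposed to compound for 40 hours at 37 °C before readout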); settings: BJ fibroblast viability, qHTS
Procedure, shortened: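 Cytotoxicity as drop in intracellular ATP (CellTiter-Glo, 20 min RT) after 40 hr compound exposure of BJ fibroblasts at 37 °C. Titrations scaled between DMSO and 100 uM tamoxifen, Hill-fitted for AC50.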

[2] = Cell Viability - Jurkat (AID 426;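 active means dose-dependent loss of cell ATP signal giving a full or clear fitted curve, ranked by lower potency value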; further: potency means the concentration at half of the fitted maximal effect); settings: qHTS
Procedure, shortened: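 Jurkat (clone E6-1, human T-cell leukemia) cells, 5000/well in complete medium, were exposed to compound for 40 hr at 37 °C. Viability was read as intracellular ATP by CellTiter-Glo luminescence; AC50 came from Hill fits of concentration-response data.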

[3] = Cell Viability - Hek293 (AID 427;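 active means compounds whose dose-response curve shows a full or clear partial loss of cell viability, called from curve shape rather than a numeric limit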;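 further: potency means the concentration at half of the fitted maximal effect; cells exposed to compound for 40 hours at 37 °C before reading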); settings: qHTS
Procedure, shortened: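 Luminescent ATP content (CellTiter-Glo, 20 min at room temperature) was measured after a 40 hr, 37 °C compound exposure of HEK293 cells. AC50 values came from Hill-equation fits of qHTS concentration-response data normalized to DMSO and 100 uM tamoxifen.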

[4] = Cell Viability - HepG2 (AID 433; calls by dose curve;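 further: potency means the concentration at half of the fitted maximal effect; potency for ATP loss meaning cytotoxicity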); settings: qHTS
Procedure, shortened: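 Read-out is luciferase-based quantitation of cellular ATP as a measure of viable HepG2 cells after 40 h treatment at 37 °C. Signal decrease is scaled between DMSO-only and 100 uM tamoxifen controls, with AC50 fitted by the Hill equation.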

[5] = Cell Viability - MRC5 (AID 434; calls by dose curve;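 further: potency means the concentration at half of the fitted maximal effect; potency reflects cytotoxicity seen as loss of intracellular ATP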); settings: MRC5 lung fibroblast viability, qHTS
Procedure, shortened: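 qHTS cytotoxicity in human lung fibroblast MRC5 cells; 40 hr treatment, 37 °C; cellular ATP by luciferase luminescence; DMSO = 0%, 100 uM tamoxifen = 100% inhibition; Hill-fit AC50.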

[6] = Cell Viability - SK-N-SH (AID 435; calls by dose curve;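 further: potency means the concentration at half of the fitted maximal effect; compound exposure lasted 40 h at 37 °C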); settings: SK-N-SH neuroblastoma cell viability qHTS
Procedure, shortened: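 Luminescent ATP signal served as the viability read-out after 40 hours of compound treatment of human neuroblastoma SK-N-SH cells. Concentration-response data, scaled between DMSO and 100 uM tamoxifen, gave AC50 values by standard Hill modeling.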

[7] = target: Mitogen-activated protein kinase 10 (Mus musculus) (UniProt Q61831); assay: JNK3 AlphaScreen Assay (AID 530; active means well fitted curve in either direction with a large enough effect, not every such curve was filed as active;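 further: kinase came from lysate of stimulated human HepG2 cells; signal reports phosphorylation of biotinylated GST-cJun 1-79 at Ser73 with 10 µM ATP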); settings: JNK3 lysate, c-Jun phosphorylation; series mostly up to 57.1 µM
Procedure, shortened: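 Room-temperature AlphaScreen kinase assay; pre-activated HepG2 lysate as JNK3 source, biotin-GST-cJun(1-79) substrate, 10 uM ATP, compound 15 min preincubation.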

[8] = Cell Viability - N2a (AID 540); settings: N2a mouse neuroblastoma cell viability; activity change, negative = cytotoxicity: at 92.2 µM (top of the series); further: nearly all actives have a fitted effect of over 45% in size
Procedure, shortened: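 Mouse neuroblastoma N2a cells (1500/well) were preincubated 5 hr at 37 °C, then exposed to compounds for 40 hr at 37 °C in complete medium. Viability was read as intracellular ATP by CellTiter-Glo luminescence; AC50 from Hill fits.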

[9] = Cell Viability - NIH 3T3 (AID 541); settings: NIH 3T3 cell viability, qHTS; activity change, negative = cytotoxicity: at 92.2 µM (top of the series); further: nearly all actives have a fitted effect of over 25% in size; further: potency means the concentration at half of the fitted maximal effect
Procedure, shortened: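 NIH 3T3 mouse embryo fibroblasts (1000 cells/well) were plated in complete medium and treated with compound for 40 hr at 37 °C. Viability was read as intracellular ATP by CellTiter-Glo luminescence; AC50 values came from Hill-equation fits of concentration-response data.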

[10] = Cell Viability - HUV-EC-C (AID 542); settings: HUV-EC-C endothelial cell viability, qHTS; series mostly up to 92.2 µM; further: nearly all actives have a fitted effect of over 35% in size
Procedure, shortened: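 HUV-EC-C normal human vascular endothelial cells, 1000 cells/well, pre-incubated 5 hr at 37 °C, then exposed to compounds for 40 hr at 37 °C in complete medium. Viability measured as intracellular ATP by CellTiter-Glo luminescence; AC50 from Hill fits.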

[11] = Cell Viability - SH-SY5Y (AID 544); settings: SH-SY5Y neuroblastoma cell viability; viability change, negative = cytotoxic: at 92.2 µM (top of the series); further: nearly all actives have a fitted effect of over 55% in size
Procedure, shortened: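 Human neuroblastoma SH-SY5Y cells (1500/well) in complete medium were exposed to compounds for 40 hr at 37 °C; intracellular ATP was then quantified by CellTiter-Glo luminescence after 20 min at room temperature. AC50 came from Hill-equation concentration-response fits.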

[12] = Cell Viability - Renal Proximal Tubule (AID 545); settings: renal proximal tubule cells viability, primary cells of rat origin; series mostly up to 91.7 µM; further: nearly all actives have a fitted effect of over 40% in size
Procedure, shortened: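 Luminescent ATP signal (CellTiter-Glo) served as the viability read-out after 40 hr compound exposure of freshly isolated rat proximal tubule cells at 37 °C. Concentration-dependent ATP loss was fitted with the Hill equation to give AC50.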

[13] = Cell Viability - Mesenchymal (AID 546); settings: mesenchymal cells viability, qHTS; series mostly up to 91.7 µM;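 further: cells exposed to compound for 40 hours before reading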
Procedure, shortened: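 AC50 values reflect the drop in intracellular ATP in a human kidney mesenchymal line derived from normal glomeruli. Treatment lasts 40 hr at 37 °C in complete medium, and the signal comes from CellTiter-Glo luminescence.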

[14] = Cellular Toxicity (caspase-3) HepG2 (AID 654); settings: HepG2 caspase-3 activation, luminescence; series mostly up to 92.2 µM;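 further: cells exposed to compound for 16 hours before reading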
Procedure, shortened: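 HepG2 cells (1500/well) in complete medium were treated with compounds for 16 hr at 37 °C. Caspase-3/7 activity was then read as luminescence from peptide-aminoluciferin cleavage. AC50 came from Hill fits, normalized to DMSO and 100 uM tamoxifen.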

[15] = Cellular Toxicity (caspase-3) Jurkat (AID 655); settings: Jurkat caspase-3 activation, luminescence; caspase-3 activation: at 92.2 µM (top of the series), DMSO = 0%, tamoxifen = 100%;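 further: cells exposed to compound for 16 h at 37 °C before reading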
Procedure, shortened: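 5000 Jurkat cells/well; compound 16 hr, 37 °C; Caspase-Glo 3/7 added, 20 min RT; luminescence read. Norm: DMSO = 0%, tamoxifen 100 uM = 100%. AC50, Hill model.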

[16] = Cellular Toxicity (caspase-3) HUV-EC-C (AID 656); settings: HUV-EC-C cells, caspase-3 activation (apoptosis), vehicle = 0, 100 µM tamoxifen = 100%; series mostly up to 92.2 µM
Procedure, shortened: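 qHTS; HUV-EC-C, 1000 cells/well; 5 hr settle, 16 hr cmpd, 37°C; Caspase-Glo 3/7, 20 min RT; luminescence. Norm: DMSO = 0%, tamoxifen 100 uM = 100%. Hill-fit AC50.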

[17] = Cellular Toxicity (caspase-3) SHSY5Y (AID 657); settings: SH-SY5Y caspase-3 activation, DMSO zero, 10 µM staurosporine = 100%; series mostly up to 91.7 µM;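 further: cells exposed to compound for 16 hours at 37 °C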
Procedure, shortened: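 qHTS, SH-SY5Y, 1500 cells/well, 5 h pre-incubation 37 °C; compound 16 h 37 °C; Caspase-Glo 3/7 1 h RT; luminescence. Norm.: DMSO = 0, 10 uM staurosporine = 100%. Hill fit → AC50.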

[18] = Cellular Toxicity (caspase-3) BJ (AID 658); settings: BJ fibroblasts, luminescence, normalized: DMSO 0%, staurosporine 100%; series mostly up to 91.7 µM;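 further: cells exposed to compound for 16 hours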
Procedure, shortened: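 Readout: Caspase-Glo 3/7 luminescence increase in BJ cells after 16 hr treatment at 37 °C. Staurosporine and tamoxifen served as positive controls; AC50 values came from Hill modelling of data normalized to DMSO and 10 uM staurosporine.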

[19] = Cellular Toxicity (caspase-3) MRC-5 (AID 659); settings: MRC-5 cells, luminescence, normalized: DMSO 0%, 10 µM staurosporine 100%; series mostly up to 91.7 µM
Procedure, shortened: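 Concentration-dependent caspase 3/7 activation is measured in human normal lung fibroblasts (MRC-5) following 16-hour treatment. AC50 values come from standard Hill-equation modeling of luminescence normalized to DMSO and 10 uM staurosporine.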

[20] = Cell Viability - H-4-II-E (AID 543); settings: H-4-II-E rat hepatoma viability; series mostly up to 92.2 µM; further: nearly all actives have a fitted effect of over 35% in size
Procedure, shortened: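 Rat hepatoma H-4-II-E cells (1500/well) were plated, incubated 5 hr at 37 °C, then exposed to compounds for 40 hr at 37 °C. Cellular ATP was read by CellTiter-Glo luminescence; AC50 came from Hill-equation fits of concentration-response data.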

Row | Compound | Potency [1] | Potency [2] | Potency [3] | Potency [4] | Potency [5] | Potency [6] | outcome [7] | activity change, negative = cytotoxicity [8] | Potency [9] | Potency [10] | Potency [11] | Potency [12] | Potency [13] | Potency [14] | caspase-3 activation [15] | outcome [16] | outcome [17] | outcome [18] | outcome [19] | Potency [20]
1 | CCCCC(CC)COC(=O)CCCCC(=O)OCC(CC)CCCC (stereo not drawn) | > 92 µM | > 92 µM | > 92 µM | > 92 µM | > 92 µM | > 92 µM | inactive | 3.75% | inactive | inactive | inactive | inactive | inactive | inactive | -0.708% | inactive | inactive | inactive | inactive | 
2 | CCC=O | > 92 µM | > 92 µM | > 92 µM | > 92 µM | > 92 µM | > 92 µM | inactive | 1.92% | inactive | inactive | inactive |  | inactive | inactive | 3.47% | inactive | inactive | inactive | inactive | inactive
3 | CCCCCNCCCCC | > 92 µM | > 92 µM | > 92 µM | > 92 µM | > 92 µM | > 92 µM | inactive | 0.97% | inactive |  | inactive | inactive | inactive | inactive |  | inactive | inactive | inactive | inactive | inactive
4 | Cc1cccc(C(=O)O)c1[N+](=O)[O-] | > 92 µM | > 92 µM | > 92 µM | > 92 µM | > 92 µM | > 92 µM | inactive | 8.99% |  | inactive | inactive | inactive | inactive | inactive |  |  | inactive | inactive | inactive | inactive
5 | CO[Si](CCCNCCC[Si](OC)(OC)OC)(OC)OC | > 92 µM | > 92 µM | > 92 µM | > 92 µM | > 92 µM | > 92 µM | inactive | -27% |  | inactive | inactive | inactive | inactive |  | 2.91% | inactive | inactive | inactive | inactive | inactive
6 | O=C(O)c1ccc(Cl)c(Cl)c1 | > 92 µM | > 92 µM | > 92 µM | > 92 µM | > 92 µM | > 92 µM | inactive | 1.1% |  | inactive | inactive | inactive | inactive | inactive | -1.55% | inactive | inactive | inactive | inactive | inactive
7 | Cc1ccc(Cl)cc1N | > 92 µM | > 92 µM | > 92 µM | > 92 µM | > 92 µM | 47.5 µM | inactive | -10.6% | inactive | inactive |  | inactive | inactive | inactive | 4% | inactive | inactive | inactive | inactive | inactive
8 | N#CCc1ccccc1[N+](=O)[O-] | > 92 µM | > 92 µM | > 92 µM | > 92 µM | > 92 µM | > 92 µM | inactive | -1.71% | inactive | inactive |  | inactive | inactive |  | 1.28% | inactive | inactive | inactive | inactive | 
9 | CN(C)CCCNCCCN | > 92 µM | > 92 µM | > 92 µM | > 92 µM | > 92 µM | > 92 µM | inactive | 1.31% | 12.6 µM (active) | inactive | inactive |  | inactive | inactive | 2.48% | inactive | inactive | inactive | inactive | inactive
10 | O=C(O[C@@H](C(=O)O)[C@@H](OC(=O)c1ccccc1)C(=O)O)c1ccccc1 | > 92 µM | > 92 µM | > 92 µM | > 92 µM | > 92 µM | > 92 µM | inactive | 4.68% | inactive | inactive | inactive |  | inactive | inactive | 1.56% | inactive | inactive | inactive | inactive | inactive
11 | Cc1ccc(Br)cc1 | > 92 µM | > 92 µM | > 92 µM | > 92 µM | > 92 µM | > 92 µM | inactive | 6.22% |  | inactive | inactive | inactive | inactive | inactive | 0.635% | inactive | inactive | inactive | inactive | inactive
